According to the OligoGym collection:

Assays:
Assay in all cases: pooled miR-30 sensor sort-seq; sequence = guide strand
Conditions in all cases: shRNA
FPGT-TNNI3K = target: FPGT-TNNI3K
FRMD4B = target: FRMD4B
FPGS = target: FPGS
FXN = target: FXN
FTL = target: FTL
FUT7 = target: FUT7
Further: reference of the scale not given here.

TTACATTTACATCAGCACCAAA
sensor-assay potency score (higher = more potent) (FPGT-TNNI3K): -1.01

TTACTTGCCATGATGAACTGAC
sensor-assay potency score (higher = more potent) (FRMD4B): 0.412

TAGCATTGAAGAGCAAGACTCG
sensor-assay potency score (higher = more potent) (FPGS): -0.404

TTGGTCTGCGTTGCCTGTGGAT
sensor-assay potency score (higher = more potent) (FPGS): -1.06

TCTTCGTCCAGGTGGTTCCAGT
sensor-assay potency score (higher = more potent) (FPGS): -0.895

TATCTTGAGCATTCACATCTGC
sensor-assay potency score (higher = more potent) (FPGT-TNNI3K): 0.666

TTCTCTTGGAGGAAGACGTGGA
sensor-assay potency score (higher = more potent) (FPGS): 0.047

TTCCATTGGAATAACTTCCGAG
sensor-assay potency score (higher = more potent) (FRMD4B): 0.389

TTCAGGTTGGAGCACAGTGAAG
sensor-assay potency score (higher = more potent) (FPGS): -1.98

TTGAGCATTCACATCTGCTTTG
sensor-assay potency score (higher = more potent) (FPGT-TNNI3K): -0.576

TTGCTCTTCACTAACTTCTGAG
sensor-assay potency score (higher = more potent) (FRMD4B): -0.0574

TAGAGGACATGAGATCTGCTGG
sensor-assay potency score (higher = more potent) (FPGS): -0.333

TGAAGAGCAAGACTCGAACCTC
sensor-assay potency score (higher = more potent) (FPGS): -0.155

TTGACTAGGTCAATGCTCTTGC
sensor-assay potency score (higher = more potent) (FPGT-TNNI3K): 0.745

TTGGTGAAGAGCTCAGGACTGA
sensor-assay potency score (higher = more potent) (FPGS): -0.348

ATTGATGCGGATCCGCTCCCGA
sensor-assay potency score (higher = more potent) (FPGS): -1.01

TAAACTGCCATTACTTGCCATG
sensor-assay potency score (higher = more potent) (FRMD4B): -1.04

TCTGTTGGTCTGCGTTGCCTGT
sensor-assay potency score (higher = more potent) (FPGS): -0.767

TTGCCTGTGGATGACACCTCTG
sensor-assay potency score (higher = more potent) (FPGS): -0.989

TTAATTTAGACTGCAAATCAAG
sensor-assay potency score (higher = more potent) (FPGT-TNNI3K): -1.11

TTGATGCGGATCCGCTCCCGAA
sensor-assay potency score (higher = more potent) (FPGS): -1.62

TTCCGTGAAGGCACAGGTGGAG
sensor-assay potency score (higher = more potent) (FPGS): 0.0376

TATAGAGGACATGAGATCTGCT
sensor-assay potency score (higher = more potent) (FPGS): 0.932

TCGGAGGATACATTCCGTGAAG
sensor-assay potency score (higher = more potent) (FPGS): -1.5

TCCTTGGTCTCCTCCAGCCGGT
sensor-assay potency score (higher = more potent) (FPGS): -1.92

TTTTATTTCTGCATCGTCCTTT
sensor-assay potency score (higher = more potent) (FPGT-TNNI3K): 0.923

TTCTGTTGGTCTGCGTTGCCTG
sensor-assay potency score (higher = more potent) (FPGS): -0.416

ATACATTCCGTGAAGGCACAGG
sensor-assay potency score (higher = more potent) (FPGS): 0.476

TAGAAGTTTGGGCTGAACCAGC
sensor-assay potency score (higher = more potent) (FRMD4B): -0.701

TAACATATGATTCACTGACTTT
sensor-assay potency score (higher = more potent) (FPGT-TNNI3K): -0.697

AAAGGAGACATCATAGTCCTCA
sensor-assay potency score (higher = more potent) (FXN): 0.0111

TCTAGGAAGTGAGTCTCCAGGA
sensor-assay potency score (higher = more potent) (FTL): -0.902

AAAGTCATCCACATGCACGAAG
sensor-assay potency score (higher = more potent) (FUT7): -0.891

TATCGGCTCTCATTCATGCCAG
sensor-assay potency score (higher = more potent) (FUT7): -0.795

TTAAAAATCAGAACTTGGGGGC
sensor-assay potency score (higher = more potent) (FXN): 0.521

TTGTTTGGCGTCTGCTTGTTGA
sensor-assay potency score (higher = more potent) (FXN): -0.937

TGCTTGTTGATCACATAGGTTC
sensor-assay potency score (higher = more potent) (FXN): -0.833

ATCAAATAGACACTCTGCTTTT
sensor-assay potency score (higher = more potent) (FXN): -1.04

TAACGCTTAGGTCCACTGGATG
sensor-assay potency score (higher = more potent) (FXN): -1.46

TGTTGATCACATAGGTTCCTAG
sensor-assay potency score (higher = more potent) (FXN): -0.584

TTGCGCCAGAATTTCTCCGTAA
sensor-assay potency score (higher = more potent) (FUT7): -0.526

TCTCCGTAATGTAGTCGCGGTG
sensor-assay potency score (higher = more potent) (FUT7): -1.48

TTGATTTCGACACCCAGCCCTT
sensor-assay potency score (higher = more potent) (FUT7): -1.26

TTGGTTTTTAAGGCTTTAGTGA
sensor-assay potency score (higher = more potent) (FXN): -0.944

TGTCGCTGGGCAGCTCTGGGGG
sensor-assay potency score (higher = more potent) (FUT7): -1.3

TCTGCTAGTCTTTCATAGGTGG
sensor-assay potency score (higher = more potent) (FXN): 0.437

TTGTTGATCACATAGGTTCCTA
sensor-assay potency score (higher = more potent) (FXN): 0.0276

TTCTCCGTAATGTAGTCGCGGT
sensor-assay potency score (higher = more potent) (FUT7): -0.562

TTGGTATCGGCTCTCATTCATG
sensor-assay potency score (higher = more potent) (FUT7): -1.57

TAATGTAGTCGCGGTGCTGAGA
sensor-assay potency score (higher = more potent) (FUT7): -0.815

TAGCGGTCACAGATGGCACAGA
sensor-assay potency score (higher = more potent) (FUT7): -0.787

TCACAGATGGCACAGAAACGTT
sensor-assay potency score (higher = more potent) (FUT7): -1.59

AACAGTCGCACGCGGAGCCTGT
sensor-assay potency score (higher = more potent) (FUT7): -1.06

ATAACGCTTAGGTCCACTGGAT
sensor-assay potency score (higher = more potent) (FXN): -1.03

TCGGTGAACAGTCGCACGCGGA
sensor-assay potency score (higher = more potent) (FUT7): -1.48

TTGAAGATGCCTCGGAGGTGGC
sensor-assay potency score (higher = more potent) (FUT7): -0.867

AAAGATGTCCGAGTCGCGCCGG
sensor-assay potency score (higher = more potent) (FUT7): -0.517

TCCTCATAGACTTGGCTGCGGG
sensor-assay potency score (higher = more potent) (FUT7): -1.76

TTTCTCCGTAATGTAGTCGCGG
sensor-assay potency score (higher = more potent) (FUT7): -0.338

TTGGCACTCAGGTGGCAGCGGG
sensor-assay potency score (higher = more potent) (FUT7): -1.03
